This is part of a sample that, as a whole, favours compounds with a hit. Of some 83,000 tested, about 20% had one in any assay.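 Treatment: one concentration, 48 hours, 96-well format. Scoring: percent growth, with anything below 10 considered active.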 A number with no mark means an inactive call. Calls of active or inactive are those of the source.
These compounds were tested on UACC-62 melanoma (assay: NCI-60 one-dose screen, 48 h (100 = growth as untreated, 0 = no growth, -100 = all killed)). Settings: 10 µM unless noted.

Question: Which growth does the source give for `Clc1ccc2c(OCCCN3CCOCC3)c3oc4ccccc4c3nc2c1` here?
Answer: Its growth is 33.6%.

Question: Which growth does the source give for `O=C(c1ccc(O)cc1)C1[C@H](c2ccc(Cl)cc2)[C@@H](c2ccccc2)NC12C(=O)Nc1ccc(Cl)cc12` (some centres not stated) here?
Answer: The growth was 53.6%.

Question: With `Nc1cc(-c2c[nH]c3ccccc23)nc2cc(-c3c[nH]c4ccccc34)nn12` as the compound, how does the growth read?
Answer: Its growth is 87.5%.

Question: For `Oc1c(Cl)cc(Cl)c2ccc(CN3CCCCC3)nc12`, which growth is on record?
Answer: The growth was 4.28% (active).

Question: With `CN(C)CCCOc1c2ccc(Cl)cc2nc2c1oc1ccccc12` as the compound, how does the growth read?
Answer: Its growth is -73.8% (active).

Question: Which growth does the source give for `CS(=O)(=O)c1ccc(-c2nc3ccccn3c2/C=N/Nc2nc(-c3ccc(Br)cc3)cs2)cc1` here?
Answer: The growth was 102%.

Question: How did the growth turn out when `C=CCn1c(SCC(=O)c2ccc(Br)cc2)nnc1-c1c[nH]c2ccccc12` was run?
Answer: The growth was 83.1%.

Question: `COc1cc(/C=C/C(=O)c2ccccc2)ccc1Oc1nc(NCCO)nc(N2CCOCC2)n1` was tested. Which growth did it give?
Answer: The growth was 92.9%.

Question: With `COC1CCN(Cc2ccc3c(NNC(=O)c4cnccn4)nc4cc(F)ccc4n23)C1` (configuration not stated) as the compound, how does the growth read?
Answer: Its growth is 20.7%.

Question: For `CC(C)NC(=O)c1cc(-c2ccc(NC(=O)Nc3ccc(N4CCOCC4)c(C(F)(F)F)c3)cc2)nc2cccnc12`, which growth is on record?
Answer: The growth was 75.3%.

Question: For `O=C(N/N=C/c1ccco1)c1[nH]c2ccc(Br)cc2c1-c1ccccc1`, which growth is on record?
Answer: The growth was 41.1%.

Question: How did the growth turn out when `O=C(CSc1nccc(=O)[nH]1)Nc1ccc(-c2nc3ccccc3[nH]2)cc1` was run?
Answer: The growth was 99.7%.

From PubChem BioAssay (NCI)
